Where a name gives a salt, the structure may show the parent alone. Over roughly 2,000 compounds, “fractional viability relative to vehicle” has its median near 0.91; the lowest 2% begin near 0.045. The list comes from a sample in which the lowest values are over-represented; it also holds similar structures and randomly drawn compounds.

In the test the test system is TYKNU. Put plainly: fractional viability relative to vehicle; TYKNU is a high-grade serous ovarian cancer line; higher = less growth inhibition. Conditions: 72 h. The procedure, abridged:
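TYKNU control cells or lentiCRISPRv2 knockout derivatives were plated at 500 cells per well in duplicate into drug-stamped 384-well plates holding a ~2100-compound library at 2 or 10 μM. Culture was in RPMI 1640 with 10% FBS at 37 °C in 5% CO2, with 72 h of drug treatment. Viability was measured by Cell Titer Glo luminescence, and the averaged duplicate treatment wells were normalised to duplicate control wells at the same plate position.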

Where [1] appears, read: 2uM, genotype: DNM1L knockout (sgDNM1L #1).
[2] abbreviates: 2uM, genotype: sgCTRLA1 (non-targeting control).
[3] abbreviates: 10uM, genotype: DNM1L knockout (sgDNM1L #1).
[4] abbreviates: 10uM, genotype: sgCTRLA1 (non-targeting control).

For the molecule `Nc1nc(Nc2ccc3c(c2)CCC(N2CCCC2)CC3)nn1-c1cc2c(nn1)-c1ccccc1CCC2` (stereo not drawn), the fractional viability amounted to 0.343 under setting [1], 0.242 under setting [2], 0.0232 under setting [3] and 0.0259 under setting [4].

For the molecule `CNC[C@@H](O)c1ccc(O)c(O)c1` [L-Adrenaline], the fractional viability is, setting by setting: under setting [1], 0.842; under setting [2], 1; under setting [3], 0.784; under setting [4], 0.91.

With `CC(C)Oc1ccc(C(=O)N[C@H](CNC(=O)CN(C)C)Cc2ccc(-c3cn4cccc([C@H](C)O)c4n3)cc2)cc1Cl`, the fractional viability runs as follows: under setting [1], 0.413; under setting [2], 0.508; under setting [3], 0.29; under setting [4], 0.438.

The molecule `Clc1cccc(-c2nnnn2Cc2cccnc2)c1Cl` came in with a fractional viability under setting [1] of 0.755, a fractional viability under setting [2] of 0.927, a fractional viability under setting [3] of 0.755 and a fractional viability under setting [4] of 0.73.

As to `CS(=O)(=O)Nc1ccc([N+](=O)[O-])cc1Oc1ccccc1` [Nimesulide], the fractional viability came to 0.973 under setting [1], 1.1 under setting [2], 0.922 under setting [3] and 1.01 under setting [4].

With `O=[N+]([O-])c1ccc2c(c1)S(=O)(=O)C=C2` [Stattic], the fractional viability was determined as 0.0799 under setting [1], 0.101 under setting [2], 0.0327 under setting [3] and 0.0222 under setting [4].

For the molecule `O=C(O)c1cc(=O)[nH]c(=O)[nH]1` [Orotic acid (6-Carboxyuracil)], the fractional viability is 0.916 under setting [1], 1.04 under setting [2], 1.02 under setting [3] and 1.12 under setting [4].

Regarding `COc1ccc([C@]2(C#N)CC[C@@H](C(=O)O)CC2)cc1OC1CCCC1` [Cilomilast], the fractional viability under setting [1] came out at 0.977, the fractional viability under setting [2] amounted to 1.1, the fractional viability under setting [3] amounted to 0.843 and the fractional viability under setting [4] came out at 1.15.

On to `CCc1c(Cl)c(O)c(Cl)c(O)c1C(=O)O[C@H]1[C@H](O)[C@H](OC)[C@H](OC/C2=C\C=C\C[C@H](O)/C(C)=C/[C@H](CC)[C@@H](O[C@@H]3OC(C)(C)[C@@H](OC(=O)C(C)C)[C@H](O)[C@@H]3O)/C(C)=C/C(C)=C/C[C@@H]([C@@H](C)O)OC2=O)O[C@@H]1C` [Fidaxomicin], for which the fractional viability under setting [1] is 0.741, the fractional viability under setting [2] is 0.893, the fractional viability under setting [3] stood at 0.494 and the fractional viability under setting [4] turned out to be 0.0966.

Molecule `C[C@H]1O[C@@H](O[C@H]2[C@@H](O)C[C@H](O[C@H]3[C@@H](O)C[C@H](O[C@H]4CC[C@@]5(C)[C@H](CC[C@@H]6[C@@H]5C[C@@H](O)[C@]5(C)[C@@H](C7=CC(=O)OC7)CC[C@]65O)C4)O[C@@H]3C)O[C@@H]2C)C[C@H](O)[C@@H]1O` [Digoxin] yielded a fractional viability under setting [1] of 0.0546, a fractional viability under setting [2] of 0.0452, a fractional viability under setting [3] of 0.032 and a fractional viability under setting [4] of 0.0309.

Regarding `CCS(=O)(=O)N1CCC([C@@H](C)n2c(C)c(C(=O)NCc3c(OC)cc(C)[nH]c3=O)c3ccccc32)CC1`, the fractional viability was 0.746 under setting [1], 0.93 under setting [2], 0.908 under setting [3] and 0.836 under setting [4].

On to `NC(=O)NO` [Hydroxyurea], for which the fractional viability was 0.92 under setting [1], 1.14 under setting [2], 0.948 under setting [3] and 1.16 under setting [4].

As for `CC(C)c1cnn2c(NCc3ccccc3)cc(NCCCCCCN)nc12`, the fractional viability reads like this: under setting [1], 1.09; under setting [2], 1.13; under setting [3], 0.83; under setting [4], 0.972.

For `O=C(O)CCNC(=O)c1ccccc1` [Betamipron], the fractional viability reads like this: under setting [1], 0.922; under setting [2], 1.11; under setting [3], 0.923; under setting [4], 0.986.

As to `CN(NC(=O)CC(=O)NN(C)C(=S)c1ccccc1)C(=S)c1ccccc1` [Elesclomol (STA-4783)], the fractional viability amounted to 0.0609 under setting [1], 0.0221 under setting [2], 0.0751 under setting [3] and 0.0222 under setting [4].

`O=C(O)c1ccccc1` [Benzoic Acid] had a fractional viability under setting [1] of 0.793, a fractional viability under setting [2] of 0.98, a fractional viability under setting [3] of 0.581 and a fractional viability under setting [4] of 0.958.

On to `O=CN1CC/C(=C/c2ccc3c(c2)OCO3)C1=O`, for which the fractional viability runs as follows: under setting [1], 0.723; under setting [2], 0.973; under setting [3], 0.78; under setting [4], 0.692.

On to `OC[C@H]1O[C@@H](OCCc2ccc(O)cc2)[C@H](O)[C@@H](O)[C@@H]1O` [Salidroside], for which the fractional viability by setting is: under setting [1], 0.968; under setting [2], 1.14; under setting [3], 0.842; under setting [4], 1.07.

With `O=C(c1cc(Cc2n[nH]c(=O)c3ccccc23)ccc1F)N1CCN(C(=O)C2CC2)CC1`, the fractional viability is, setting by setting: under setting [1], 0.967; under setting [2], 1.06; under setting [3], 0.727; under setting [4], 1.02.

On to `CCN1CCN(Cc2ccc(Nc3ncc(F)c(-c4cc(F)c5nc(C)n(C(C)C)c5c4)n3)nc2)CC1`, for which the fractional viability is 0.289 under setting [1], 0.473 under setting [2], 0.0303 under setting [3] and 0.0236 under setting [4].

With `C[N+](C)(C)C[C@H](O)CC(=O)[O-]` [L-carnitine], the fractional viability by setting is: under setting [1], 1.12; under setting [2], 1.14; under setting [3], 0.8; under setting [4], 1.07.

Turning to `Cc1nnc(C(=O)NC(C)(C)c2nc(C(=O)NCc3ccc(F)cc3)c(O)c(=O)n2C)o1` [Raltegravir (MK-0518)], the fractional viability worked out at 0.979 under setting [1], 1.07 under setting [2], 0.879 under setting [3] and 1.06 under setting [4].

For the molecule `CN(C)C(=S)NN=C(c1ccccn1)c1ccccn1`, the fractional viability by setting is: under setting [1], 0.177; under setting [2], 0.132; under setting [3], 0.255; under setting [4], 0.107.

Consider `Clc1ccc(NN=C(c2ccccc2)c2ccccn2)nc1`, for which the fractional viability was 0.116 under setting [1], 0.0468 under setting [2], 0.0355 under setting [3] and 0.0108 under setting [4].

`O=C(Nc1cccc(Cl)c1)c1ccccn1`: the fractional viability was 1.06 under setting [1], 1.05 under setting [2], 0.971 under setting [3] and 1.12 under setting [4].

For `CCC[S+]([O-])c1ccc2[nH]c(NC(=O)OC)nc2c1` (stereo not drawn) [Albendazole Oxide], the fractional viability worked out at 1.04 under setting [1], 0.909 under setting [2], 0.505 under setting [3] and 0.562 under setting [4].

As to `CC1(C)CC(=O)c2c(C(F)(F)F)nn(-c3ccc(C(N)=O)c(N[C@H]4CC[C@H](OC(=O)CN)CC4)c3)c2C1`, the fractional viability amounted to 0.976 under setting [1], 1.16 under setting [2], 0.981 under setting [3] and 1.09 under setting [4].

Regarding `CC[C@H](NC(=O)[C@H](C)NC)C(=O)N1C[C@@H](O)C[C@H]1Cc1c(-c2[nH]c3cc(F)ccc3c2C[C@@H]2C[C@H](O)CN2C(=O)[C@H](CC)NC(=O)[C@H](C)NC)[nH]c2cc(F)ccc12` [Birinapant], the fractional viability came out at 0.772 under setting [1], 1.15 under setting [2], 0.653 under setting [3] and 0.949 under setting [4].

As to `CS(=O)(=O)N1CCN(Cc2cc3nc(-c4cccc5[nH]ncc45)nc(N4CCOCC4)c3s2)CC1`, the fractional viability under setting [1] is 0.627, the fractional viability under setting [2] was 0.588, the fractional viability under setting [3] worked out at 0.272 and the fractional viability under setting [4] came out at 0.249.

Take `Cc1c(CN2CCN(C(=O)[C@H](C)O)CC2)sc2c(N3CCOCC3)nc(-c3cnc(N)nc3)nc12`: the fractional viability came to 0.214 under setting [1], 0.238 under setting [2], 0.175 under setting [3] and 0.15 under setting [4].

`COc1ccc(-c2nc(N3CCOCC3)c3sc(CN(C)c4ncc(C(=O)NO)cn4)cc3n2)cn1`: the fractional viability amounted to 0.0583 under setting [1], 0.0505 under setting [2], 0.0565 under setting [3] and 0.0395 under setting [4].

Regarding `O=C(Nc1c(Cl)cncc1Cl)c1ccc(OC(F)F)c(OCC2CC2)c1` [Roflumilast], the fractional viability is 0.966 under setting [1], 0.959 under setting [2], 0.921 under setting [3] and 1 under setting [4].

On to `Cc1cc(C)c(S(=O)(=O)n2cc(C)cc2C)c(C)c1`, for which the fractional viability came to 0.788 under setting [1], 0.862 under setting [2], 0.757 under setting [3] and 0.765 under setting [4].

For `CC(C)NC[C@H](O)COc1ccc(CCOCC2CC2)cc1` [Levobetaxolol HCl], the fractional viability under setting [1] is 1.13, the fractional viability under setting [2] came out at 1.21, the fractional viability under setting [3] was determined as 0.846 and the fractional viability under setting [4] turned out to be 1.27.

For the molecule `C=CC(=O)Nc1cc(Nc2nccc(-c3cn(C)c4ccccc34)n2)c(OC)cc1N(C)CCN(C)C`, the fractional viability is 0.614 under setting [1], 0.895 under setting [2], 0.0431 under setting [3] and 0.0512 under setting [4].

Turning to `C=CC(=O)Nc1cccc(Nc2nc(Nc3ccc(NC4CN(CCF)C4)cc3OC)ncc2C(F)(F)F)c1`, the fractional viability by setting is: under setting [1], 0.67; under setting [2], 0.752; under setting [3], 0.164; under setting [4], 0.154.

With `C=CC(=O)Nc1cc(Nc2nccc(-c3c[nH]c4ccccc34)n2)c(OC)cc1N(C)CCN(C)C`, the fractional viability by setting is: under setting [1], 0.324; under setting [2], 0.409; under setting [3], 0.0466; under setting [4], 0.0525.
